# A selection: hits, their analogues and other compounds. The true share with any hit is near 6.8%.
# T cruzi growth-1 = inhibitors of T. cruzi proliferation; AID 624255; T. cruzi beta-gal in NIH3T3, GalScreen luminescence, 90 h; inhibition, % at 8.34 µM; actives 5.9% (n = 77,000);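 active means mean inhibition above about 93%, with at least 55% of replicates each passing it, limit read from the data, passing the limit was not always enough; inconclusive means only one of those two conditions holds; inactive means neither condition holds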
# Pf Dd2 growth = blocks growth of Plasmodium falciparum Dd2 parasites. P. falciparum Dd2 growth, SYBR Green, 72 h; hits give low values. actives 2.3% (n = 94,000). activity change, % at 10 µM. AID 1159554; in the data active means activity change below about -80%; inconclusive means no clear call, values can overlap the other calls
# C diff growth = inhibitors of Clostridium difficile growth; Clostridium difficile clinical isolate growth, OD600, 24 h; hits give low values; growth activity, negative = inhibition, % at 16 µg/mL (by protocol); actives 0.25% (n = 86,000);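 active means mean growth activity at or below -80% and every replicate also at or below -80%; inconclusive means mean at or below -80% but some replicate above -80%; inactive means mean growth activity above -80%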
# T cruzi growth-2 = blocks T. cruzi growth in NIH3T3 host cells | shares compounds with T cruzi growth-1 | T. cruzi beta-gal in NIH3T3, GalScreen luminescence, 90 h | inhibition, % at 8.35 µM | actives 72% (n = 5,600);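 active means mean replicate inhibition above about 95% and at least 55% of replicates individually reaching it, limit read from the data; inconclusive means only one of the two criteria is met; inactive means neither criterion is met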
# T cruzi growth-3 = blocks T. cruzi growth in NIH3T3 host cells | actives 21% (n = 5,600) | shares compounds with T cruzi growth-1 | inhibition, % at 2.09 µM | T. cruzi beta-gal in NIH3T3, GalScreen luminescence, 90 h;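 active means mean inhibition above about 95%, with at least 55% of replicates also reaching it, limit read from the data; inconclusive means meets just one of the two conditions; inactive means meets neither condition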
# 3T3 cytotox = NIH/3T3 (mouse) viability loss; shares compounds with T cruzi growth-1; NIH/3T3 viability, CellTiter-Glo ATP luminescence, 90 h; cytotoxicity (signal decrease), % at 8.35 µM; actives 14% (n = 5,600); AID 651742;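 active means mean signal decrease across replicates above about 35% based on untreated-well scatter, with enough replicates individually passing, limit read from the data; inconclusive means no rule stated though some were filed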
# 3T3 cytotox 2 = cytotoxicity in mouse NIH/3T3 fibroblasts | inhibition, % at 24.9 µM | actives 56% (n = 5,600) | NIH/3T3 viability, CellTiter-Glo ATP luminescence, 90 h | shares compounds with T cruzi growth-1 | AID 651744;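 active means mean loss of cell viability signal at or above a set limit, and enough replicates individually reaching it; inconclusive means meets only the mean limit or only the replicate share; inactive means meets neither condition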
# Numbers stand for hits; – = inactive; ? = inconclusive; · = not tested or not shown.
SMILES,T cruzi growth-1,Pf Dd2 growth,C diff growth,T cruzi growth-2,T cruzi growth-3,3T3 cytotox,3T3 cytotox 2
C[C@H](CO)N1C[C@H](C)[C@H](CN(C)Cc2cncnc2)Oc2cc(C3=CCCCC3)ccc2S1(=O)=O,–,–,–,·,·,·,·
CCC(=O)N1[C@H](CO)[C@H]2c3ccccc3N(C(=O)Nc3cccc(Cl)c3)C[C@H]21,–,–,–,·,·,·,·
C[C@@H]1CN([C@H](C)CO)S(=O)(=O)c2ccc(C#CC3CC3)cc2O[C@@H]1CN(C)C(=O)Nc1cc(F)ccc1F,105,–,·,109,–,–,–
CC(=O)N[C@H]1CC[C@@H](CCNC(=O)C2CC2)O[C@H]1CO,–,–,·,·,·,·,·
COc1ccc(S(=O)(=O)Nc2ccc3c(c2)C(=O)N([C@@H](C)CO)C[C@@H](C)[C@@H](CN(C)C)O3)cc1,·,–,–,·,·,·,·
C[C@H](CO)N1C[C@H](C)[C@@H](CN(C)C(=O)Nc2ccccc2F)Oc2cc(-c3ccc(C(=O)N(C)C)cc3)ccc2S1(=O)=O,·,–,–,·,·,·,·
C[C@@H]1CN([C@H](C)CO)C(=O)c2cc(N(C)C)ccc2O[C@@H](C)CCCCO[C@@H]1CN(C)Cc1ccc2c(c1)OCO2,101.7,–,–,–,–,–,–
Cc1ccccc1S(=O)(=O)NCC[C@@H]1CC[C@H](NC(=O)C2CC2)[C@H](CO)O1,·,–,–,·,·,·,·
COc1ccc2c3c([nH]c2c1)[C@@H](CO)NCC31CCN(C(=O)Nc2ccc(F)cc2)CC1,·,–,–,·,·,·,·
COc1ccc(CN(C)C[C@@H]2OCCCC[C@@H](C)Oc3ccc(NC(=O)c4ccncc4)cc3C(=O)N([C@@H](C)CO)C[C@H]2C)cc1,–,–,–,·,·,·,·
C[C@@H]1CN([C@H](C)CO)C(=O)c2cccc(NC(=O)c3cnccn3)c2O[C@H]1CN(C)C(=O)Nc1cccc2ccccc12,–,–,–,·,·,·,·
CC(C)C#Cc1ccc([C@H]2[C@H]3CN(C(=O)c4ccc(F)cc4)CCCCN3[C@H]2CO)cc1,–,–,–,·,·,·,·
C[C@@H]1CCCCO[C@H](CN(C)C(=O)Nc2ccc(F)cc2)[C@@H](C)CN([C@H](C)CO)C(=O)c2cc(NC(=O)Nc3ccc(C(F)(F)F)cc3)ccc2O1,?,–,–,104.6,100.8,–,–
O=C(Cc1ccccn1)N[C@H]1CC[C@@H](CCNS(=O)(=O)c2cccc(F)c2)O[C@H]1CO,–,–,·,·,·,·,·
CCCC(=O)N1CC2(C1)CN(C(=O)C1CCOCC1)[C@@H](CO)c1[nH]c3cc(OC)ccc3c12,·,–,–,·,·,·,·
COc1ccc(CNC(=O)C[C@H]2CC[C@@H](NC(=O)c3ccc4c(c3)OCO4)[C@H](CO)O2)cc1,–,–,–,·,·,·,·
CO[C@H]1CN(C)C(=O)c2ccc(NC(=O)C3CC3)cc2OC[C@@H](C)N(Cc2ccccc2)C[C@H]1C,–,–,·,·,·,·,·
N#C[C@@H]1[C@@H](c2ccc(-c3cccc(F)c3)cc2)[C@H](CO)N1S(=O)(=O)c1cccc(F)c1,99,–,–,102,–,41,107
CO[C@H]1CN(C)C(=O)c2ccc(NC(=O)Nc3ccc(C(F)(F)F)cc3)cc2OC[C@@H](C)NC[C@H]1C,–,–,·,·,·,·,·
C[C@H]1CN([C@@H](C)CO)C(=O)Cc2cc(NS(=O)(=O)c3ccc(F)cc3)ccc2O[C@H]1CN(C)S(=O)(=O)c1ccccc1,–,–,–,·,·,·,·
Cc1ccc(S(=O)(=O)N(C)C[C@@H]2Oc3ncc(C#CCC(C)C)cc3C(=O)N([C@@H](C)CO)C[C@H]2C)cc1,117,–,–,104,–,–,102
CN(C)C(=O)c1cccc(-c2ccc([C@H]3[C@H](CO)N4CCCCN(CCC(F)(F)F)C[C@@H]34)cc2)c1,105,–,–,109,–,–,25
COCC(=O)Nc1ccc2c(c1)[C@@H]1C[C@H](CC(=O)NCc3ccc(Cl)cc3)O[C@@H](CO)[C@@H]1O2,–,–,–,·,·,·,·
C[C@H](CO)N1C[C@H](C)[C@@H](CN(C)Cc2ccc(C(=O)Nc3ccccc3N)cc2)Oc2ccc(NC(=O)Nc3ccc(F)cc3)cc2CC1=O,–,–,–,·,·,·,·
CCCNC(=O)N(C)C[C@@H]1Oc2cc(C#Cc3cccc(F)c3)ccc2S(=O)(=O)N([C@H](C)CO)C[C@@H]1C,116,–,–,111,–,–,47
SMILES,T cruzi growth-1,Pf Dd2 growth,C diff growth,T cruzi growth-2,T cruzi growth-3,3T3 cytotox,3T3 cytotox 2
C[C@@H]1CN([C@H](C)CO)S(=O)(=O)c2ccc(-c3ccncc3)cc2O[C@@H]1CN(C)S(=O)(=O)c1ccccc1F,·,–,–,·,·,·,·
C[C@@H]1CN([C@@H](C)CO)C(=O)c2cccc(NC(=O)C3CC3)c2O[C@H]1CN(C)Cc1ccc(C(=O)Nc2ccccc2N)cc1,98.7,–,–,105.8,–,–,–
COc1ccccc1NC(=O)N1CC[C@@H]2[C@H]1c1cc(-c3ccccc3)ccc1N(C)[C@H]2CO,–,–,–,·,·,·,·
CC(C)C#Cc1ccc([C@@H]2[C@@H](CO)N3C(=O)CN(C(=O)C4CCCCC4)C[C@H]23)cc1,·,–,–,·,·,·,·
CN(C)c1ccc2c(c1)[C@H]1C[C@@H](CC(=O)NCc3ccccc3)O[C@@H](CO)[C@H]1O2,–,–,·,·,·,·,·
COc1cccc(S(=O)(=O)N2CCCCN3[C@H](CO)[C@H](c4ccc(-c5cccnc5)cc4)[C@H]3C2)c1,110,–,–,97,–,–,35
Cc1ccc(S(=O)(=O)N(C)C[C@H]2Oc3ccc(NC(=O)Nc4cccc5ccccc45)cc3C(=O)N([C@H](C)CO)C[C@@H]2C)cc1,–,–,·,·,·,·,·
C[C@@H]1CCCCO[C@H](CN(C)C(=O)Nc2ccc(C(F)(F)F)cc2)[C@@H](C)CN([C@H](C)CO)C(=O)c2cc(NC(=O)Nc3ccc4c(c3)OCO4)ccc2O1,107,–,–,·,·,·,·
CC(C)CC#Cc1ccc2c(c1)O[C@@H](CN(C)C(=O)C1CCCCC1)[C@H](C)CN([C@@H](C)CO)S2(=O)=O,122,–,–,104,104,–,105
O=C(C[C@@H]1CC[C@@H](NC(=O)Nc2ccc(C(F)(F)F)cc2)[C@@H](CO)O1)NCc1cc(F)cc(F)c1,–,–,·,·,·,·,·
CO[C@@H]1CN(C)C(=O)c2ccc(NC(=O)C3CCC3)cc2OC[C@H](C)N(CC2CCCCC2)C[C@@H]1C,–,–,·,·,·,·,·
O=C(CCN1CCCCC1)NCC[C@H]1CC[C@H](NC(=O)C2CCOCC2)[C@H](CO)O1,–,–,–,·,·,·,·

# Screening data from PubChem BioAssay.
